{"source": "PubChem BioAssay AID1345085", "about": "(National Center for Advancing Translational Sciences (NCATS), 2018)", "tested_on": "Jar", "assay": "Confirmatory qHTS for gynecologic anti-cancer compounds from libraries of approved drugs and bioactive compounds; also: nearly all actives have a fitted effect of over 55% in size", "settings": "gynecologic cancer cell panel viability, ATPlite luminescence, 48 h; series mostly up to 57.6 µM", "how_it_was_run": "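ATPlite luminescence read-out of cell viability; IC50 from 11-point 1:3 titrations, 57.5 uM to 0.977 nM, 48 h compound exposure at 37 C, 5% CO2. Cells seeded at 1,000/well 16 h before dosing.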", "note": "Results filed as inconclusive are left out. A call without a number means that no potency is given here. Calls of active or inactive are those of the source. Calls follow the shape of the dose curve; as a rule, active = well fitted cell-killing curve with a large enough effect; inconclusive = small, poorly fitted or top-dose-only effect, or effect the other way; inactive = no such curve, though single readings can be large or run the other way. Potency is read from the fitted curve at half-maximal effect."}
{"smiles": "CCNC(=O)C[C@@H]1N=C(c2ccc(Cl)cc2)c2cc(OC)ccc2-n2c(C)nnc21", "values": [{"measurement": "Potency", "result": "inactive"}]}
{"smiles": "Cc1sc2c(c1C)C(c1ccc(Cl)cc1)=NC(CC(=O)OC(C)(C)C)c1nnc(C)n1-2", "note": "(configuration not stated)", "values": [{"measurement": "Potency", "result": "5440 nM (active)"}]}
{"smiles": "C[C@H]1CCC/C=C/C2C[C@H](O)C[C@H]2[C@H](O)/C=C/C(=O)O1", "note": "(some centres not stated)", "values": [{"measurement": "Potency", "result": "432 nM (active)"}]}
{"smiles": "O=C(O)Cc1ccccc1", "values": [{"measurement": "Potency", "result": "inactive"}]}
{"smiles": "C=C(C)[C@H]1Cc2c(ccc3c2O[C@@H]2COc4cc(OC)c(OC)cc4[C@@H]2C3=O)O1", "values": [{"measurement": "Potency", "result": "34.3 nM (active)"}]}
{"smiles": "CCC(=O)O[C@H]1CC[C@H]2[C@@H]3CCC4=CC(=O)CC[C@]4(C)[C@H]3CC[C@]12C", "values": [{"measurement": "Potency", "result": "inactive"}]}
{"smiles": "C[C@]12CC[C@H]3[C@@H](CCC4=CC(=O)CC[C@@H]43)[C@@H]1CC[C@@H]2OC(=O)CCc1ccccc1", "values": [{"measurement": "Potency", "result": "inactive"}]}
